Reference: PubChem BioAssay AID1478 (National Center for Advancing Translational Sciences (NCATS), 2009)
Screen size: about 200,000 compounds; about 860 (0.43%) were called active. Calls follow the shape of the dose curve; as a rule, active = well fitted inhibition curve with a large enough effect; inconclusive = small, poorly fitted or top-dose-only effect; inactive = flat fitted curve, though single readings scatter. Only a selection was taken, and actives are over-represented in it overall. Some structures have more than one record in an assay (separate samples or runs), and their calls can disagree.
Also: nearly all actives have a fitted effect of over 40% in size.
Potency is read from the fitted curve at half-maximal effect.

Each compound was assayed against Cruzipain (Trypanosoma cruzi) (UniProt P25779) (assay: qHTS Assay for Promiscuous and Specific Inhibitors of Cruzain (with detergent)). Conditions: purified cruzain, Z-FR-AMC fluorescence, 0.01% Triton.
Cruzipain (Trypanosoma cruzi), sequence (P25779 123-467 limits assumed): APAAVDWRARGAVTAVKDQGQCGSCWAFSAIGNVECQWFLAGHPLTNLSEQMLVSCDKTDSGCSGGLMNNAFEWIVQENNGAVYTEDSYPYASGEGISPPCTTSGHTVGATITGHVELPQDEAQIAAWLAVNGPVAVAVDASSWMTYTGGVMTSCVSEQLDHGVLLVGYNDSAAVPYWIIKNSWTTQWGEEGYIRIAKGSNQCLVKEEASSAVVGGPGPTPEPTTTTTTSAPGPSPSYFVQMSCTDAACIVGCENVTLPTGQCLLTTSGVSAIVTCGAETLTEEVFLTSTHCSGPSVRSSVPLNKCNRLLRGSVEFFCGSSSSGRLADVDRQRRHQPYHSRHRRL
Description: Cruzain (3.4.22.51) is a cysteine protease from the tropical parasite Trypanosoma cruzi. Dual qHTS experiment was performed against the NCGC compound collection in order to 1) identify novel inhibitors of the enzyme and 2) profile the compound collection for promiscuous inhibitors operating via colloidal aggregation (by performing detergent-free and detergent-containing comparison screens). Cruzain was assayed by the use of fluorogenic coumarin-based substrate Z-FR-AMC: proteolytic cleavage releases AMC, whose fluorescence is measured at 360 nm excitation and 450 nm emission. Purified cruzain was supplied by the labs of Prof. James McKerrow and Brian Shoichet, UC San Francisco.
This assay had 0.01% Triton X-100 concentration. See also releated assay "qHTS Assay for Promiscuous and Specific Inhibitors of Cruzain (without detergent)" with 0.00005% Triton X-100.
See following references for additional details:
Assay Provider: Shoichet, Brian; University of California, San Fancisco
Screening Center PI: Austin, C.P.
Screening Center: NIH Chemical Genomics Center [NCGC]
Buffer: 100 mM Sodium Acetate, pH 5.5, 5 mM DTT, Triton X-100 concentration: 0.01%.
Buffer in columns 3 and 4 as negative control (no enzyme).
Substrate solution: 2 uM final concentration of Z-FR-AMC (catalog number I-1160, Bachem) dispensed throughout the plate.
Enzyme: 1.5 nM Cruzain final concentration in columns 1, 2, 5-48. Column 1 is neutral (100% activity). Column 2 contained titration of covalent inhibitor K11777, starting concentration 1 mM, then 1:2 dilution in duplicate).
Three uL of enzyme or buffer were dispensed to 1536-well Greiner black solid bottom plates. Compounds and controls (23 nL) were transferred via Kalypsys PinTool. The plates were incubated for 15 min at room temperature, and then 1 uL of substrate solution was added to start the reaction. The plates were immediately transferred to and read 4 times every 30 seconds for 2 min on ViewLux High-throughput CCD imager (Perkin-Elmer) using 360 nm excitation and 450 nm emission fluorescence protocol. The fluorescence intensity difference between the third and the first time points (time lapse of 60 seconds) was used to compute reaction progress.
For `COc1cccc(-c2cc(C(=O)Nc3ccc(C)cc3)[nH]n2)c1`, the max response, negative = inhibition was -0.83% (inactive). For `Cc1ccc(C2C=C(c3ccc(Cl)cc3)Nc3nc(NC(=O)CCC(=O)O)nn32)cc1` (centres undefined), the max response, negative = inhibition was 0.942% (inactive). `Cc1cccn2c(=O)c3cc(C(=O)NC(C)c4ccccc4)c(=N)n(CCCO)c3nc12` (centres undefined) was tested, and the max response, negative = inhibition was -22.8% (inactive). `Cc1ccc(-c2noc(-c3nnn(-c4cccc(C(F)(F)F)c4)c3N)n2)cc1` was tested, and the max response, negative = inhibition was 0.534% (inactive). For `CCOc1cccc(C(=O)Nc2nnc(S(=O)(=O)N(C)c3ccc(C)cc3)s2)c1`, the max response, negative = inhibition was -2.64% (inactive). In the case of `Cc1cc(C(=O)Nc2ccccc2N2CCOCC2)c2ccccc2n1`, the max response, negative = inhibition is reported as 7.98% (inactive). With `CC(=O)NC1=NN(C(C)=O)C(C)(CCS(=O)(=O)c2ccc(Cl)c(Cl)c2)S1` (centres undefined) the max response, negative = inhibition was -3.08% (inactive). For `Cc1ccccc1OCc1nc2c3cnn(-c4ccccc4F)c3ncn2n1`, the max response, negative = inhibition was -0.812% (inactive). `CCOC(=O)N1CCN(C(=O)c2cc3c(ccc4ccccc43)oc2=O)CC1` was tested, and the max response, negative = inhibition was -4.28% (inactive). In the case of `Oc1c(Cl)cc(Cl)c(Cl)c1Cc1c(O)c(Cl)cc(Cl)c1Cl`, the Potency is reported as 25.1 µM (active) and the max response, negative = inhibition is reported as -22.8% (inactive). `Nc1cc(=O)nc(SCc2ccccc2)n1Cc1ccco1` was tested, and the max response, negative = inhibition was -10.9% (inactive). With `O=C(CCS(=O)(=O)c1ccc2c(c1)NC(=O)CO2)Nc1cccc(C(F)(F)F)c1` the max response, negative = inhibition was -1.23% (inactive). `O=C(CS(=O)(=O)c1cccc2nsnc12)N1CCN(c2cccc(Cl)c2)CC1` was tested, and the max response, negative = inhibition was -2.29% (inactive). For `Cc1nn(C(C)C(=O)NCCc2ccccc2)c(=O)c2c1sc1ccccc12` (centres undefined), the max response, negative = inhibition was -6.56% (inactive). In the case of `O=C(NCc1ccccc1Cl)C1=Cc2cc(Br)ccc2OC1`, the max response, negative = inhibition is reported as -4.23% (inactive). `O=C(NCc1ccc2c(c1)CCN2C(=O)c1ccccc1)c1ccccc1` was tested, and the max response, negative = inhibition was 1.91% (inactive). With `CC(C)C[C@H](NC(=O)[C@@H]1O[C@H]1C(=O)O)C(=O)NCCCCN=C(N)N` the Potency was 0.0562 µM (active). In the case of `CCCCCn1c(=O)[nH]c2cc(C(=O)Nc3ccc(F)cc3)ccc2c1=O`, the max response, negative = inhibition is reported as -0.504% (inactive). With `CCOC(=O)c1c(S(=O)(=O)NCC(=O)Nc2ccc(Cl)c(C(F)(F)F)c2)c(C)n(C)c1C` the max response, negative = inhibition was -11.4% (inactive). For `CCc1ccc(-c2cc(C(=O)NCc3ccco3)c3ccccc3n2)s1`, the Potency was 22.4 µM (active). In the case of `Clc1ccccc1CSc1nnc(-c2ccco2)c(-c2ccco2)n1`, the Potency is reported as 25.1 µM (active). In the case of `COc1cc(OC)c(N(C)C(=O)c2cc3c(=O)oc4ccccc4c3s2)cc1Cl`, the max response, negative = inhibition is reported as -0.489% (inactive). With `Cc1ccc(NC(=O)c2cc(S(=O)(=O)NCCC3=CCCCC3)ccc2F)cc1C` the max response, negative = inhibition was 1.53% (inactive). With `Cc1ccccc1CSc1nc2c([nH]c3ccccc32)c(=O)n1C` the max response, negative = inhibition was -1.56% (inactive). `CC(=O)c1ccc2c(ccc3ccccc32)c1` was tested, and the max response, negative = inhibition was -9.87% (inactive). In the case of `COc1cccc(NC(=S)NCCCN2CCOCC2)c1`, the max response, negative = inhibition is reported as -2.47% (inactive). `CC(Oc1ccc(Cl)cc1)C(=O)OCC(=O)Nc1ncc(Cl)cc1Cl` (centres undefined) was tested, and the max response, negative = inhibition was -4.76% (inactive). `COc1ccc(-n2c(=O)c3c(c4cc(OC)ccc4n3C)n(Cc3cccc(C)c3)c2=O)cc1` was tested, and the max response, negative = inhibition was -1.25% (inactive). In the case of `COc1ccccc1/C=C/C1=NC(=C\N(C)C)/C(=O)O1`, the max response, negative = inhibition is reported as -17.3% (inactive). In the case of `O=C(NCc1ccccn1)c1cc(-c2ccccc2Cl)on1`, the max response, negative = inhibition is reported as -2.6% (inactive). With `Fc1ccc2[nH]c3c(N4CCSCC4)ncnc3c2c1` the max response, negative = inhibition was -6.83% (inactive). In the case of `Clc1ccccc1SCc1nc2ccccc2[nH]1`, the max response, negative = inhibition is reported as -1.73% (inactive). For `Cc1ccc(-n2ncc3c(NCCCn4ccnc4)ncnc32)cc1Cl`, the max response, negative = inhibition was -0.0419% (inactive). For `CCN(c1ncnc2c1cnn2-c1ccc(C)cc1)C1CCCCC1`, the max response, negative = inhibition was 1.62% (inactive). With `COc1cc(-c2noc(-c3ccc(N4CCCC4)c([N+](=O)[O-])c3)n2)cc(OC)c1OC` the max response, negative = inhibition was -7.32% (inactive). In the case of `O=C(CNC(=O)c1ccco1)OCC(=O)c1ccccc1`, the max response, negative = inhibition is reported as -1.99% (inactive). With `CNc1nc(SC)nc(N(C#N)CC(=O)OC)n1` the Potency was 17.8 µM (active). For `COc1ccccc1NC(=O)CCC(=O)N1CC(C)Oc2ccc(C)cc21` (centres undefined), the max response, negative = inhibition was -2.9% (inactive). `Cc1ccc(SCCC(=O)OCC(=O)Nc2ncc(Cl)cc2Cl)cc1` was tested, and the Potency was 25.1 µM (active). `COc1ccc(OC)c(-n2nnc3c(sc4nc(C)c(Br)c(C)c43)c2=O)c1` was tested, and the max response, negative = inhibition was -8.66% (inactive). With `COc1cccc(-c2nnc3n(CCc4ccccc4)c(=O)c4ccccc4n23)c1O` the max response, negative = inhibition was -2.72% (inactive). With `O=c1cc2nc(-c3ccccc3)nc(SCCOc3ccc(Cl)cc3)n2[nH]1` the max response, negative = inhibition was 0.045% (inactive). With `COc1cc(OC)cc(C(=O)Nc2cc3nn(-c4ccccc4)nc3cc2Cl)c1` the max response, negative = inhibition was 6.82% (inactive).
